Laboratory results reported in PubChem BioAssay (NCATS).
Records with an inconclusive call do not appear. The source made the active and inactive calls. The call rests on the fitted dose curve; in most records, active means well fitted cell-killing curve with a large enough effect; inconclusive means small, poorly fitted or top-dose-only effect, or effect the other way; inactive means no such curve, though single readings can be large or run the other way.

Experiment: Quantitative High-Throughput drug screen in 47 multiple myeloma cell lines against the NCATS MIPE library collection: INA6_PLB cell viability assay (AID 1918965; further: nearly all actives have a fitted effect of over 55% in size)
Conditions: INA6 myeloma viability, CellTiter-Glo ATP luminescence, 48 h; series mostly up to 45.8 µM
Description: PI: Beverly A. Mock Ph.D.
Laboratory of Cancer Biology and Genetics,
Center for Cancer Research, National Cancer Institute,
National Institute of Health, Bethesda, Maryland
Drug resistance and disease progression are common in multiple myeloma (MM) patients, underscoring the need for new therapeutic combinations. […] We hypothesized that effective combinations would reduce MYC expression and enhance p16 activity. […] These preclinical data identify potentially useful drug combinations for evaluation in drug-resistant MM and reveal potential mechanisms of combined drug sensitivity.
Described herein is the primary MIPE qHTS used to cherrypick compounds. Validated compounds were then further tested for potential synergistic activiy.
[1] Peat TJ, Gaikwad SM, Dubois W, Gyabaah-Kessie N, Zhang S, Gorjifard S, Phyo Z, Andres M, Hughitt VK, Simpson RM, Miller MA, Girvin AT, Taylor A, Williams D, D'Antonio N, Zhang Y, Rajagopalan A, Flietner E, Wilson K, Zhang X, Shinn P, Klumpp-Thomas C, McKnight C, Itkin Z, Chen L, Kazandijian D, Zhang J, Michalowski AM, Simmons JK, Keats J, Thomas CJ, Mock BA. Drug combinations identified by high-throughput screening promote cell cycle transition and upregulate Smad pathways in myeloma. Cancer Lett. 2023 Aug 1;568:216284. doi: 10.1016/j.canlet.2023.216284. Epub 2023 Jun 24. PMID: 37356470; PMCID: PMC10408729.
SEQUENCE No. (e.g., 1, 2, 3, etc.); […] (e.g., Cells, Incubation, Reagent, etc.); VALUE and DESCRIPTION.
1; Cells; 5 uL; white, solid bottom 1536-well Greiner assay plate.
2; Compounds; 23 nL; Kalypsis pin tool (Wako USA) equipped with a 1536-well pin head to transfer to the assay plates.
3; Incubation; 48 hours; 37C incubation.
4; Reagent;5uL; CellTiter Glo (Promega).
5; Detector; 425V; Luminescence; Viewlux PerkinElmer.
NOTES (numbers refer to Sequence numbers above)
1. The cell-based screening methods employed in this study were like those previously published. Briefly, the corresponding myeloma cell lines were screened in 1,536-well plates with 500 cells, 5-uL per well for inhibition of cell viability (assessed by measuring ATP levels with CellTiterGlo).
2. NCATS MIPE 4.0 library of approved and investigational drugs were added using the Kalypsis pin tool. Wells treated with DMSO only for 100% viability and media only wells for 0% viability were used as controls.
3. The assay plates were covered and incubated for 48 hours in a 37C, 5% CO2 incubator with controlled humidity.
4. After 48 hours, CellTilter-GloTM luminescent substrate mix (Promega) reagent was added to the assay plate and plates we incubated for 5 min at room temperature.
5. Signal was measured as median relative luminescence units on a ViewLux (PerkinElmer) multiplate reader.
[1] Heske CM, Davis MI, Baumgart JT, Wilson K, Gormally MV, Chen L, Zhang X, Ceribelli M, Duveau DY, Guha R, Ferrer M, Arnaldez FI, Ji J, Tran HL, Zhang Y, Mendoza A, Helman LJ, Thomas CJ. Matrix Screen Identifies Synergistic Combination of PARP Inhibitors and Nicotinamide Phosphoribosyltransferase (NAMPT) Inhibitors in Ewing Sarcoma. Clin Cancer Res. 2017 Dec 1;23(23):7301-7311. doi: 10.1158/1078-0432.CCR-17-1121. Epub 2017 Sep 12. PMID: 28899971; PMCID: PMC6636827.
Potency means the concentration at half of the fitted maximal effect.

Q: With COC(=O)C1=C(C)NC(C)=C(C(=O)OC(C)C)C1c1cccc2nonc12 (stereo not given) as the molecule, how does the Potency read?
A: Its Potency is 26.4 µM (active).

Q: Which Potency does the source give for COc1cc(C(C)=O)ccc1OCCCN1CCC(c2noc3cc(F)ccc23)CC1 here?
A: Its Potency is 14.8 µM (active).

Q: For C[C@@H](N)C1CCC(C(=O)Nc2ccncc2)CC1 (stereo not given in full), which Potency is on record?
A: The Potency was 18.7 µM (active).

Q: Which Potency does the source give for Cc1ccc(Nc2nccc(N(C)c3ccc4c(C)n(C)nc4c3)n2)cc1S(N)(=O)=O here?
A: The Potency was 3.72 µM (active).

Q: For Cc1ccc(C)c(OCCCC(C)(C)C(=O)O)c1, which Potency is on record?
A: The Potency was 20.9 µM (active).

Q: For c1ccc2[nH]c(-c3cscn3)nc2c1, which Potency is on record?
A: The Potency was “inactive”.

Q: With Cc1cccc(CN2CCN(C(c3ccccc3)c3ccc(Cl)cc3)CC2)c1 (stereo not given) as the molecule, how does the Potency read?
A: Its Potency is 16.6 µM (active).

Q: For Cc1nc(Nc2ncc(C(=O)Nc3c(C)cccc3Cl)s2)cc(N2CCN(CCO)CC2)n1, which Potency is on record?
A: Its Potency is 0.0833 µM (active).

Q: With Cc1cccc(C#Cc2ccccc2)n1 as the molecule, how does the Potency read?
A: Its Potency is 13.2 µM (active).

Q: For CCCCN(CCCC)CCC(O)c1cc2c(Cl)cc(Cl)cc2c2cc(C(F)(F)F)ccc12 (stereo not given), which Potency is on record?
A: The Potency was 18.7 µM (active).

Q: For Nc1ncn([C@H]2C[C@H](O)[C@@H](CO)O2)c(=O)n1, which Potency is on record?
A: Its Potency is 0.0235 µM (active).

Q: With CN(C)c1ccc2nc3ccc(=[N+](C)C)cc-3sc2c1 as the molecule, how does the Potency read?
A: Its Potency is 1.48 µM (active).

Q: For CC1(C)CCC(C)(C)c2cc(NC(=O)c3ccc(C(=O)O)cc3)ccc21, which Potency is on record?
A: The Potency was 18.7 µM (active).

Q: With CC(C)c1ccc2oc3nc(N)c(C(=O)O)cc3c(=O)c2c1 as the molecule, how does the Potency read?
A: The Potency was “inactive”.

Q: For c1cnc2cc3c(cc2n1)C1CNCC3C1, which Potency is on record?
A: The Potency was “inactive”.

Q: Which Potency does the source give for Cc1ccc(S(=O)(=O)NC(=O)NN2CC3CCCC3C2)cc1 (stereo not given) here?
A: Its Potency is 20.9 µM (active).

Q: With CCCCCCCCOc1ccccc1C(=O)Nc1ccc(C(=O)OCC[N+](C)(CC)CC)cc1 as the molecule, how does the Potency read?
A: Its Potency is 18.7 µM (active).

Q: With Cc1cc(Cl)ccc1OCCCC(=O)NO as the molecule, how does the Potency read?
A: Its Potency is 7.43 µM (active).

Q: Which Potency does the source give for Oc1ccc2ccccc2c1SSc1c(O)ccc2ccccc12 here?
A: The Potency was 5.9 µM (active).

Q: For Clc1ccc(C(Cn2ccnc2)OCc2ccsc2Cl)c(Cl)c1 (stereo not given), which Potency is on record?
A: Its Potency is 26.4 µM (active).

Q: For CCOc1cc(CC(=O)N[C@@H](CC(C)C)c2ccccc2N2CCCCC2)ccc1C(=O)O, which Potency is on record?
A: The Potency was “inactive”.

Q: For NCCCCNCCCN, which Potency is on record?
A: Its Potency is 11.8 µM (active).

Q: Which Potency does the source give for S=c1nc[nH]c2nc[nH]c12 here?
A: Its Potency is 1.87 µM (active).

Q: For CC1Cc2ccccc2N1NC(=O)c1ccc(Cl)c(S(N)(=O)=O)c1 (stereo not given), which Potency is on record?
A: The Potency was “inactive”.

Q: Which Potency does the source give for Cc1cc(=O)oc2cc(O)ccc12 here?
A: Its Potency is “inactive”.

Q: With CCc1nc(N)nc(N)c1-c1ccc(Cl)cc1 as the molecule, how does the Potency read?
A: The Potency was 10.5 µM (active).

Q: Which Potency does the source give for CC1=C(C(=O)O)N2C(=O)[C@@H](NC(=O)[C@H](N)C3=CCC=CC3)[C@H]2SC1 here?
A: Its Potency is “inactive”.

Q: Which Potency does the source give for CN(C)c1ccc(O)c2c1C[C@H]1C[C@H]3[C@H](N(C)C)C(=O)C(C(N)=O)=C(O)[C@@]3(O)C(=O)C1=C2O here?
A: The Potency was 13.2 µM (active).

Q: With Cc1nc2n(c(=O)c1CCN1CCC(c3noc4cc(F)ccc34)CC1)CCCC2 as the molecule, how does the Potency read?
A: The Potency was “inactive”.

Q: With O=C(O)c1cccc(-c2noc(-c3ccccc3F)n2)c1 as the molecule, how does the Potency read?
A: Its Potency is 23.5 µM (active).

Q: With CCCCc1ccc2nc(NC(=O)OC)[nH]c2c1 as the molecule, how does the Potency read?
A: The Potency was 0.001 µM (active).

Q: With COc1ccc2cc([C@H](C)C(=O)O)ccc2c1 as the molecule, how does the Potency read?
A: Its Potency is “inactive”.

Q: With Cc1ccc(NC(=O)c2ccc(CN3CCN(C)CC3)cc2)cc1Nc1nccc(-c2cccnc2)n1 as the molecule, how does the Potency read?
A: The Potency was 16.6 µM (active).

Q: For CN1CCC(=C2c3ccccc3CCc3sccc32)CC1, which Potency is on record?
A: Its Potency is 16.6 µM (active).

Q: Which Potency does the source give for CC(=O)NC[C@H]1CN(c2ccc(N3CCOCC3)c(F)c2)C(=O)O1 here?
A: The Potency was “inactive”.

Q: With CCOC(=O)C1=C[C@@H](OC(CC)CC)[C@H](NC(C)=O)[C@@H](N)C1 as the molecule, how does the Potency read?
A: Its Potency is “inactive”.

Q: Which Potency does the source give for CN(C)C(=O)COC(=O)Cc1ccc(OC(=O)c2ccc(N=C(N)N)cc2)cc1 here?
A: Its Potency is 1.48 µM (active).

Q: For COc1cc2nc(N3CCN(C(=O)C4CCCO4)CC3)nc(N)c2cc1OC (stereo not given), which Potency is on record?
A: Its Potency is “inactive”.

Q: For O=Nc1c(-c2c(O)[nH]c3cc(Br)ccc23)[nH]c2ccccc12, which Potency is on record?
A: The Potency was 0.526 µM (active).

Q: With Nc1nc(N)c(N=O)c(OCC2CCCCC2)n1 as the molecule, how does the Potency read?
A: Its Potency is 5.26 µM (active).
